Experimental data from publication PMC8384837, “Expanding the binding specificity for RNA recognition by a PUF domain”.
Substitutions are numbered along the chain they refer to.

How the values were obtained:
Experiment in all cases: yeast three-hybrid, YBZ-1, SC-Leu-His + 0.5 mM 3-AT, 4 days
Conditions in all cases: tags: N-Gal4 AD-HA kept; label: inside an RPR1-promoter hybrid RNA with tandem MS2 sites; ssRNA
[1] = target: PUM1 PUF domain R1-RRV (Homo sapiens, UniProt Q14671 828-1176, S863R;Q867V)
Procedure, shortened: (§1)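 The interaction score is the log change in variant frequency from input to selection. Scores were computed in log2 with a pseudocount of 1 for absent variants, using Illumina sequencing of PCR-amplified repeat regions. The input came from four days on SC-Leu and the selection from four days on SC-Leu-His + 0.5 mM 3-AT. The cells were strain YBZ-1 (LexA–MS2 coat fusion, HIS3 reporter) co-expressing Pumilio-1 PUF domain libraries and matching RNA elements from a centromeric plasmid.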

[2] = target: PUM1 PUF domain R2-SWW (Homo sapiens, UniProt Q14671 828-1176, N899S;Y900W;Q903W)
Procedure, shortened: as §1

[3] = target: PUM1 PUF domain R5-RAP (Homo sapiens, UniProt Q14671 828-1176, C1007R;R1008A;Q1011P)
Procedure, shortened: as §1

[4] = target: PUM1 PUF domain R5-SGK (Homo sapiens, UniProt Q14671 828-1176, C1007S;R1008G;Q1011K)
Procedure, shortened: as §1

[5] = target: PUM1 PUF domain R5-KSR (Homo sapiens, UniProt Q14671 828-1176, C1007K;R1008S;Q1011R)
Procedure, shortened: as §1

[6] = target: PUM1 PUF domain R8-CWR (Homo sapiens, UniProt Q14671 828-1176, N1122C;Y1123W;Q1126R)
Procedure, shortened: as §1

[7] = target: PUM1 PUF domain R8-KYV (Homo sapiens, UniProt Q14671 828-1176, N1122K;Q1126V)
Procedure, shortened: as §1

[8] = target: PUM1 PUF domain R7-VER (Homo sapiens, UniProt Q14671 828-1176, S1079V;N1080E;E1083R)
Procedure, shortened: as §1

[9] = target: PUM1 PUF domain R4-MNR (Homo sapiens, UniProt Q14671 828-1176, N971M;H972N;Q975R)
Procedure, shortened: as §1

[10] = target: PUM1 PUF domain R4-PYE (Homo sapiens, UniProt Q14671 828-1176, N971P;H972Y;Q975E)
Procedure, shortened: as §1

[11] = target: T1, PUM1 PUF domain R6-KYR (Homo sapiens, UniProt Q14671 828-1176, N1043K;Q1047R)
T1 sequence: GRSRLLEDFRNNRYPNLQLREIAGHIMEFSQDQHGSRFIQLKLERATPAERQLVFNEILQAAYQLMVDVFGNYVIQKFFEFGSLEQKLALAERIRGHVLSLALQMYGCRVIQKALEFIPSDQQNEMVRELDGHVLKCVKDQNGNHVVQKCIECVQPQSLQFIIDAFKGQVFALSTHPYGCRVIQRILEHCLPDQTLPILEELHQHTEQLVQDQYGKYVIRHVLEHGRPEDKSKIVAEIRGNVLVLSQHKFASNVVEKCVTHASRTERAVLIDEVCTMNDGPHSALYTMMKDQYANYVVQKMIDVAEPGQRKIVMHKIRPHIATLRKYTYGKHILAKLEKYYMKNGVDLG
Procedure, shortened: as §1

[12] = target: PUM1 PUF domain R3-VNV (Homo sapiens, UniProt Q14671 828-1176, C935V;R936N;Q939V)
Procedure, shortened: as §1

[13] = target: PUM1 PUF domain R8-KWR (Homo sapiens, UniProt Q14671 828-1176, N1122K;Y1123W;Q1126R)
Procedure, shortened: as §1

[14] = target: PUM1 PUF domain R5-LYE (Homo sapiens, UniProt Q14671 828-1176, C1007L;R1008Y;Q1011E)
Procedure, shortened: as §1

[15] = target: PUM1 PUF domain R8-EWR (Homo sapiens, UniProt Q14671 828-1176, N1122E;Y1123W;Q1126R)
Procedure, shortened: as §1

[16] = target: T2, PUM1 PUF domain R6-GWM (Homo sapiens, UniProt Q14671 828-1176, N1043G;Y1044W;Q1047M)
T2 sequence: T1 sequence with K216G, Y217W, R220M
Procedure, shortened: as §1

[17] = target: PUM1 PUF domain R8-KYA (Homo sapiens, UniProt Q14671 828-1176, N1122K;Q1126A)
Procedure, shortened: as §1

[18] = target: PUM1 PUF domain R3-MRA (Homo sapiens, UniProt Q14671 828-1176, C935M;Q939A)
Procedure, shortened: as §1

[19] = target: PUM1 PUF domain R5-RKV (Homo sapiens, UniProt Q14671 828-1176, C1007R;R1008K;Q1011V)
Procedure, shortened: as §1

[20] = target: PUM1 PUF domain R5-DWH (Homo sapiens, UniProt Q14671 828-1176, C1007D;R1008W;Q1011H)
Procedure, shortened: as §1

In the case of “GGCUAGAACUAGUGGAUCCCCCGGCGCCCGGCGGCUCGAGCCCGGGUAAGUGUAAAUCGUCUGCAUGCCGCCGGGCGCCAUGCCUGCAGGUCGACUCUAGAAAACAUG”, the binding signal [1] is reported as 3.63 log2 enrichment (interaction score).

With “GGCUAGAACUAGUGGAUCCCCCGGCGCCCGGCGGCUCGAGCCCGGGUAAGUGUAAAAAGUCUGCAUGCCGCCGGGCGCCAUGCCUGCAGGUCGACUCUAGAAAACAUG” the binding signal [2] was 3.5 log2 enrichment (interaction score).

“GGCUAGAACUAGUGGAUCCCCCGGCGCCCGGCGGCUCGAGCCCGGGUAAGUGUUAAUAGUCUGCAUGCCGCCGGGCGCCAUGCCUGCAGGUCGACUCUAGAAAACAUG” was tested, and the binding signal [3] was 0.85 log2 enrichment (interaction score), the binding signal [4] was 2.15 log2 enrichment (interaction score) and the binding signal [5] was 2.77 log2 enrichment (interaction score).

In the case of “GGCUAGAACUAGUGGAUCCCCCGGCGCCCGGCGGCUCGAGCCCGGGUAAGGGUAAAUAGUCUGCAUGCCGCCGGGCGCCAUGCCUGCAGGUCGACUCUAGAAAACAUG”, the binding signal [6] is reported as 2.72 log2 enrichment (interaction score) and the binding signal [7] is reported as 3.44 log2 enrichment (interaction score).

For “GGCUAGAACUAGUGGAUCCCCCGGCGCCCGGCGGCUCGAGCCCGGGUAAGUUUAAAUAGUCUGCAUGCCGCCGGGCGCCAUGCCUGCAGGUCGACUCUAGAAAACAUG”, the binding signal [8] was 3.22 log2 enrichment (interaction score).

For “GGCUAGAACUAGUGGAUCCCCCGGCGCCCGGCGGCUCGAGCCCGGGUAAGUGUAUAUAGUCUGCAUGCCGCCGGGCGCCAUGCCUGCAGGUCGACUCUAGAAAACAUG”, the binding signal [9] was 4.01 log2 enrichment (interaction score) and the binding signal [10] was 4.08 log2 enrichment (interaction score).

In the case of “GGCUAGAACUAGUGGAUCCCCCGGCGCCCGGCGGCUCGAGCCCGGGUAAGUGUAAAUAGUCUGCAUGCCGCCGGGCGCCAUGCCUGCAGGUCGACUCUAGAAAACAUG”, the binding signal [11] is reported as 5.19 log2 enrichment (interaction score), the binding signal [12] is reported as 3.12 log2 enrichment (interaction score) and the binding signal [6] is reported as 4.45 log2 enrichment (interaction score). The binding signal [13] was 5.93 log2 enrichment (interaction score), the binding signal [7] was 2.77 log2 enrichment (interaction score) and the binding signal [14] was 3.07 log2 enrichment (interaction score). For the same sequence, the binding signal [15] was 1.16 log2 enrichment (interaction score) and the binding signal [16] was 2.52 log2 enrichment (interaction score).

With “GGCUAGAACUAGUGGAUCCCCCGGCGCCCGGCGGCUCGAGCCCGGGUAAGUGUAAAUUGUCUGCAUGCCGCCGGGCGCCAUGCCUGCAGGUCGACUCUAGAAAACAUG” the binding signal [1] was 3.36 log2 enrichment (interaction score).

“GGCUAGAACUAGUGGAUCCCCCGGCGCCCGGCGGCUCGAGCCCGGGUAAGUGUAAAUGGUCUGCAUGCCGCCGGGCGCCAUGCCUGCAGGUCGACUCUAGAAAACAUG” was tested, and the binding signal [1] was 1.17 log2 enrichment (interaction score).

In the case of “GGCUAGAACUAGUGGAUCCCCCGGCGCCCGGCGGCUCGAGCCCGGGUAAGUGUACAUAGUCUGCAUGCCGCCGGGCGCCAUGCCUGCAGGUCGACUCUAGAAAACAUG”, the binding signal [9] is reported as 3.28 log2 enrichment (interaction score) and the binding signal [10] is reported as 0.65 log2 enrichment (interaction score).

In the case of “GGCUAGAACUAGUGGAUCCCCCGGCGCCCGGCGGCUCGAGCCCGGGUAAGCGUAAAUAGUCUGCAUGCCGCCGGGCGCCAUGCCUGCAGGUCGACUCUAGAAAACAUG”, the binding signal [17] is reported as 3.04 log2 enrichment (interaction score), the binding signal [6] is reported as 4.31 log2 enrichment (interaction score) and the binding signal [13] is reported as 6.68 log2 enrichment (interaction score). For the same sequence, the binding signal [7] was 2.16 log2 enrichment (interaction score) and the binding signal [15] was 2.45 log2 enrichment (interaction score).

“GGCUAGAACUAGUGGAUCCCCCGGCGCCCGGCGGCUCGAGCCCGGGUAAGUGUAAGUAGUCUGCAUGCCGCCGGGCGCCAUGCCUGCAGGUCGACUCUAGAAAACAUG” was tested, and the binding signal [18] was 5.2 log2 enrichment (interaction score).

In the case of “GGCUAGAACUAGUGGAUCCCCCGGCGCCCGGCGGCUCGAGCCCGGGUAAGUGUCAAUAGUCUGCAUGCCGCCGGGCGCCAUGCCUGCAGGUCGACUCUAGAAAACAUG”, the binding signal [3] is reported as 4.21 log2 enrichment (interaction score), the binding signal [19] is reported as 2.43 log2 enrichment (interaction score) and the binding signal [4] is reported as 0.9 log2 enrichment (interaction score). The binding signal [5] was 4.35 log2 enrichment (interaction score).

For “GGCUAGAACUAGUGGAUCCCCCGGCGCCCGGCGGCUCGAGCCCGGGUAAGUGUAAUUAGUCUGCAUGCCGCCGGGCGCCAUGCCUGCAGGUCGACUCUAGAAAACAUG”, the binding signal [18] was 2.68 log2 enrichment (interaction score).

For “GGCUAGAACUAGUGGAUCCCCCGGCGCCCGGCGGCUCGAGCCCGGGUAAGUGUGAAUAGUCUGCAUGCCGCCGGGCGCCAUGCCUGCAGGUCGACUCUAGAAAACAUG”, the binding signal [20] was 4.75 log2 enrichment (interaction score).
